Assay results reported in PubChem BioAssay AID1159580 (chemical genetic matrix, 2015).
About 2,000 (36%) of roughly 5,500 compounds were called active. Not shown: some 18% with an inconclusive outcome. No stated cut-off is given here; in the data, active means normalized growth mostly below about 0.91 (no sharp cut-off); inconclusive means no clear call, values can overlap the other calls; inactive means mostly above about 0.92. This is one part of the list.

Assay: chemical genetic growth profiling, strain panel (AID 1159580);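 further: tested at 20 µM; growth read once vehicle control cultures reached saturation at 30 °C; 1 = growth at the plate median or of vehicle wells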
Conditions: S. cerevisiae deletion strains, growth OD

Measured: normalized growth

CCC(=O)c1ccc(-c2ccccc2)cc1
inactive: locus YAL013W, strain DEP1, stronger effect = lower value 0.948 | locus YBR229C, strain ROT2, stronger effect = lower value 0.93 | locus YDL101C, strain DUN1, stronger effect = lower value 0.918 | locus YDL134C, strain PPH21, stronger effect = lower value 0.963 | locus YDR150W, strain NUM1, stronger effect = lower value 0.899 | locus YGR078C, strain PAC10, stronger effect = lower value 0.935 | locus YGR229C, strain SMI1, stronger effect = lower value 0.978 | locus YHR087W, strain rtc3, stronger effect = lower value 0.939 | locus YJR075W, strain HOC1, stronger effect = lower value 0.912 | locus YLR058C, strain SHM2 (second series), stronger effect = lower value 0.953 | locus YML094W, strain GIM5, stronger effect = lower value 0.934 | locus YMR219W, strain ESC1, stronger effect = lower value 0.957 | locus YMR263W, strain SAP30, stronger effect = lower value 0.905 | locus YNL322C, strain KRE1, stronger effect = lower value 0.968 | locus YNR030W, strain Alg12, stronger effect = lower value 0.936 | locus YPL055C, strain LGE1, stronger effect = lower value 0.831 | locus YPL241C, strain CIN2, stronger effect = lower value 0.863
active: locus YCL061C, strain MRC1, stronger effect = lower value 0.904 | locus YEL061C, strain CIN8, stronger effect = lower value 0.895 | locus YHR030C, strain SLT2, stronger effect = lower value 0.502 | locus YJR043C, strain POL32, stronger effect = lower value 0.912 | locus YLR039C, strain RIC1, stronger effect = lower value 0.765 | locus YLR085C, strain ARP6, stronger effect = lower value 0.631 | locus YLR262C, strain YPT6, stronger effect = lower value 0.727 | locus YNL153C, strain GIM3, stronger effect = lower value 0.924 | locus YNL298W, strain CLA4 (second series), stronger effect = lower value 0.821 | locus YOL006C, strain TOP1, stronger effect = lower value 0.568 | locus YPR135W, strain CTF4, stronger effect = lower value 0.58
